This is an account of results in PubChem BioAssay (NCATS).

Values joined by “and” are separate entries in the source; they are usually repeats but may differ in a detail not shown here. Equal entries are not always repeated. Records with an inconclusive call do not appear. Where a call stands in place of a potency, no number is given. Active and inactive are the calls of the source. Unless noted, calls follow the shape of the dose curve; as a rule, active = well fitted inhibition curve with a large enough effect; inconclusive = small, poorly fitted or top-dose-only effect; inactive = flat fitted curve, though single readings scatter.

Sequence of Atrial natriuretic peptide receptor 2 (Homo sapiens) (P20594 whole entry, looked up): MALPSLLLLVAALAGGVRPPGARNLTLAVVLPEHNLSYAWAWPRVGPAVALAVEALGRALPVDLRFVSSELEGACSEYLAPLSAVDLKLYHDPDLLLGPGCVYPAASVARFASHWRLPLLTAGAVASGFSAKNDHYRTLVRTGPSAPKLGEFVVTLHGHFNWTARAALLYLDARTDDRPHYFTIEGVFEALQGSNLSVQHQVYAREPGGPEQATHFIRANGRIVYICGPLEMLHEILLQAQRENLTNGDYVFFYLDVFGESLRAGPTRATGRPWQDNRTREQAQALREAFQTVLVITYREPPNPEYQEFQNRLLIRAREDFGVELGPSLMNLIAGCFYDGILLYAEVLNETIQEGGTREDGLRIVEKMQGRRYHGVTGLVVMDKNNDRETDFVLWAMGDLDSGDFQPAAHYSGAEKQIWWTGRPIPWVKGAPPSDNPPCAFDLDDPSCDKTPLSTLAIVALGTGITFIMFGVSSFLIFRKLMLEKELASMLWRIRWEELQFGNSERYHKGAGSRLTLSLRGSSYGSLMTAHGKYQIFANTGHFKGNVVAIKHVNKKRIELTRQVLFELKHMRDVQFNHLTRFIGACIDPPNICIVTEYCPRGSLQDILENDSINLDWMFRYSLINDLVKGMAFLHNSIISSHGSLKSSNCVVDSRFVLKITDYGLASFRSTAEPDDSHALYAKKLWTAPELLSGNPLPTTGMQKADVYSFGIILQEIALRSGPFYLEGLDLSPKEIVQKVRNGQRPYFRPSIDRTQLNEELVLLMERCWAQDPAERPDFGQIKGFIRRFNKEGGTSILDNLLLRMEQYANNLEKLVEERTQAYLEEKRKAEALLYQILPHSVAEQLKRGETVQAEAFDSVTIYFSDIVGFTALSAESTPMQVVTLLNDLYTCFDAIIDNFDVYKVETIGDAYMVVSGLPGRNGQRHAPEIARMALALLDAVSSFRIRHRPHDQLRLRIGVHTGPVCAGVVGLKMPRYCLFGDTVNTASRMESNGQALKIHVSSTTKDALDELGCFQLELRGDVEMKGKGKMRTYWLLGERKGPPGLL

Tested on in the first test: not listed separately
The experiment in a line: P-glycoprotein substrates identified in KB-8-5-11 adenocarcinoma cell line, qHTS therapeutic library screen (AID 1346987). Also: nearly all actives have a fitted effect of over 65% in size. Also: potency is read from the fitted curve at half-maximal effect. The note with it: KB-8-5-11 (P-gp overexpressing) viability, CellTiter-Glo, 72 h; series mostly up to 44.5 µM. Put shortly:
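In this qHTS, P-gp-rich KB-8-5-11 cells received library compounds across a concentration range. Viability was quantified by luminescence after 72 h at 37 degree C.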
(In general: qHTS replaces the single test concentration by a dilution series.)
Consider `CN[C@@H](C)C(=O)N[C@H]1CN(C(=O)CC(C)C)CC[C@H]2CC[C@@H](C(=O)NC(c3ccccc3)c3ccccc3)N2C1=O`, for which the Potency entry is “inactive”. As for `O=C(NOCC(O)CO)c1cc(Br)c(F)c(F)c1Nc1ccc(I)cc1F` (configuration not stated), the Potency entry is “inactive”. Same read-out and setting: next, `O=C1C[C@@H](c2ccc(O)cc2)Oc2cc(O)cc(O)c21`: “inactive”; `COc1ccccc1N1CCN(CCCNc2cc(=O)n(C)c(=O)n2C)CC1`: “inactive”.

As to `CC(C)(C)c1ccc(C(O)CCCN2CCC(C(O)(c3ccccc3)c3ccccc3)CC2)cc1` (configuration not stated), the Potency was 13 µM (active) and 18.4 µM (active).

Regarding `CC(=O)N[C@@H](CS)C(=O)O`, the Potency entry was “inactive”. The same measure, in the same setting: with `NC(N)=Nc1nc(CSCC/C(N)=N/S(N)(=O)=O)cs1` the entry was “inactive”.

Turning to `NC1=N[C@@]2(c3cc(NC(=O)c4ccc(F)cn4)ccc3F)COC[C@@H]2CS1`, the Potency result is “inactive”. With `C=C1C(=O)OC2C=C(C)CCC=C(C)CCC12` (configuration not stated), the Potency entry was “inactive”. The same measure, in the same setting: next, `CCCNC(=O)NS(=O)(=O)c1ccc(Cl)cc1`: “inactive”; `O=C(O)C(O)Cc1ccc(O)c(O)c1` (configuration not stated): “inactive”; `O=C1NC(=O)C(c2ccccc2)(c2ccccc2)N1`: “inactive”.

Consider `CC(C)C[C@H](CC(=O)O)C(=O)N[C@@H](Cc1c[nH]c2ccccc12)C(=O)N[C@@H](C)c1ccccc1`, for which the Potency result is “inactive”. In the case of `CC(C)C(C)C=CC(C)C1CCC2C3=CC=C4CC(O)CCC4(C)C3CCC21C` (configuration not stated), the Potency entry was “inactive”. Still for that read-out and setting: next, `CC(C)NCC(O)COc1cccc2[nH]ccc12` (configuration not stated): “inactive”. For the compound `C[C@@H](O)[C@H]1C(=O)N2C(C(=O)O)=C(S[C@@H]3CN[C@H](C(=O)N(C)C)C3)[C@H](C)[C@H]12`, the Potency entry is “inactive”. Same read-out and setting: next, `COc1ccc2c3c1OC1C[C@@H](O)C=C[C@@]31CCN(C)C2` (some centres not stated): “inactive”; `O=C(O)[C@H]1O[C@H](Oc2cc3oc(-c4ccccc4)cc(=O)c3c(O)c2O)[C@H](O)[C@@H](O)[C@H]1O`: “inactive”; `Clc1cc(Cl)cc(CNc2ncncc2-c2ccc3c(c2)OCO3)c1`: 13.2 µM (active). Consider `N[C@H](CSC(c1ccccc1)(c1ccccc1)c1ccccc1)C(=O)O`, for which the Potency result was “inactive”. Still for that read-out and setting: with `CCN(CC)C(=O)c1ccc(O)c(OC)c1` the entry was “inactive”. Still for that read-out and setting: next, `CC(C)(C)OC(=O)N[C@H]1CCCCCC=C[C@@H]2C[C@@]2(C(=O)NS(=O)(=O)C2CC2)NC(=O)[C@@H]2C[C@@H](OC(=O)N3Cc4cccc(F)c4C3)CN2C1=O`: “inactive”. With `O=c1cc(-c2ccc(O)cc2)oc2cc(O)cc(O)c12`, the Potency result was “inactive”. Same read-out and setting: next, `CC(=O)c1ccc(S(=O)(=O)NC(=O)NC2CCCCC2)cc1`: “inactive”; `CC1(C)CCC2=C(O1)c1ccccc1C(=O)C2=O`: “inactive”.

With `C[C@]12CC[C@@H]3c4ccc(O)cc4CC[C@H]3[C@H]1C[C@@H](O)[C@H]2O`, the Potency result is “inactive”. On the same count and under the same terms, next, `CN(C[C@@H]1COCCO1)S(=O)(=O)Nc1ccc2ccc3ncc(-c4cnn(C)c4)cc3c(=O)c2c1`: 18.7 µM (active) and 18.4 µM (active).

As for `O=C1c2ccccc2-[n+]2ccc3c([nH]c4ccccc43)c21`, the Potency was 3.32 µM (active). For the compound `COc1cc(O)c2c(c1)C(=O)c1cc(C)cc(O)c1C2=O`, the Potency entry is “inactive”. The same measure, in the same setting: with `C[C@@H]1CCN(C(=O)CC#N)C[C@H]1N(C)c1ncnc2[nH]ccc12` the entry was “inactive”; with `Cc1[nH]c(C=C2C(=O)Nc3ccc(S(=O)(=O)Cc4c(Cl)cccc4Cl)cc32)c(C)c1C(=O)N1CCC[C@H]1CN1CCCC1`, “inactive”.

As to `CN(C)CCC(c1ccccc1)c1ccccn1` (configuration not stated), the Potency result is “inactive”. Still for that read-out and setting: with `CC(C)n1nc(-c2ccc3oc(N)nc3c2)c2c(N)ncnc21` the figure was 1.3 nM (active) and 32.6 nM (active). The same measure, in the same setting: with `COc1ccc(-c2coc3cc(O)ccc3c2=O)cc1` the entry was “inactive”. Still for that read-out and setting: with `Cn1cc(C=C2C(=O)Nc3cccnc32)c2ccccc21` the entry was “inactive”.

The target of the next test is Atrial natriuretic peptide receptor 1 (Homo sapiens) (UniProt P16066). Kind of test: Natriuretic polypeptide receptor (hNpr1) antagonism - Pilot screen (AID 1347049; calls by dose curve;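 also: HEK293 cells with hNpr1 and GloSensor cGMP luciferase stimulated by 0.1 nM hNppA; agonist-evoked cGMP luminescence read 20 min after hNppA addition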). Particulars: hNpr1 cells, antagonist mode cGMP read-out; series mostly up to 57.5 µM. The method in brief: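 Cells expressing receptor plus cGMP biosensor are seeded and incubated overnight at 37C, then loaded with GloSensor reagent (2% final) at room temperature for 2 h. Library compounds go on for 30 min. A pre-read precedes agonist (hNppA, 0.1 nM final) and a 20-min readout.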
Sequence of Atrial natriuretic peptide receptor 1 (Homo sapiens) (P16066 whole entry, looked up): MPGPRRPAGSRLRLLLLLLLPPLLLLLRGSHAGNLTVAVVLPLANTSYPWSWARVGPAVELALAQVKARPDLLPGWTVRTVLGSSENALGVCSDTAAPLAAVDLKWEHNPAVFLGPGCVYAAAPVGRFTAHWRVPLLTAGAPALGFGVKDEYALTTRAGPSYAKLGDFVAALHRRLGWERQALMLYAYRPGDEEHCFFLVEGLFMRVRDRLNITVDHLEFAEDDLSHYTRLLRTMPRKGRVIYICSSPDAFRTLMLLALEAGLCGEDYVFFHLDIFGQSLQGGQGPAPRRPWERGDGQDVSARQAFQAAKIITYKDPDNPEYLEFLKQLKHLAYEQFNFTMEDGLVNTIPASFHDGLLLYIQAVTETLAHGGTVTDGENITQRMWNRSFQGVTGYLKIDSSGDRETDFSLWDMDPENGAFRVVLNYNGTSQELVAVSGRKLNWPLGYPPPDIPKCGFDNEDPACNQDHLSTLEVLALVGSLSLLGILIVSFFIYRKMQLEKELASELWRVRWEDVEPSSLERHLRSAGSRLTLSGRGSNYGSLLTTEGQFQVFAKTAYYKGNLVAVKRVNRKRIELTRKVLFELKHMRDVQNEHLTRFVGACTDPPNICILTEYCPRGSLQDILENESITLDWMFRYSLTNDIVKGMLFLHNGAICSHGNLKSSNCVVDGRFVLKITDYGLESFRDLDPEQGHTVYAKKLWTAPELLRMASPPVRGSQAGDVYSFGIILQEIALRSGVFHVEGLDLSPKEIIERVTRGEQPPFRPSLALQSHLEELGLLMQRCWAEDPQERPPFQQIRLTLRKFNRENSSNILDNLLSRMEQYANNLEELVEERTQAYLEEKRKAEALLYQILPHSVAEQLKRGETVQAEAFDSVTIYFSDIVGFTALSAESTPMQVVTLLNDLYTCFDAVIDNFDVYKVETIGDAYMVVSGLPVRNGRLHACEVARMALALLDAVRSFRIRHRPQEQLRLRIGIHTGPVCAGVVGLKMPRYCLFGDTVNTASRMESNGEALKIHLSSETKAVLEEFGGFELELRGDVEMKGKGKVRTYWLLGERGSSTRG
In the case of `COc1ccccc1N1CCN(CCCNc2cc(=O)n(C)c(=O)n2C)CC1`, the outcome was inactive. Consider `CC(=O)N[C@@H](CS)C(=O)O`, for which the result was inactive. Take `NC(N)=Nc1nc(CSCC/C(N)=N/S(N)(=O)=O)cs1`: the result was inactive. The same measure, in the same setting: next, `CCCNC(=O)NS(=O)(=O)c1ccc(Cl)cc1`: “inactive”; `O=C1NC(=O)C(c2ccccc2)(c2ccccc2)N1`: “inactive”; `CC(C)NCC(O)COc1cccc2[nH]ccc12` (configuration not stated): “inactive”. Same read-out and setting: next, `CCN(CC)C(=O)c1ccc(O)c(OC)c1`: “inactive”. The same measure, in the same setting: with `O=c1cc(-c2ccc(O)cc2)oc2cc(O)cc(O)c12` the entry was “inactive”; with `CC(=O)c1ccc(S(=O)(=O)NC(=O)NC2CCCCC2)cc1`, “inactive”. On to `CC1(C)CCC2=C(O1)c1ccccc1C(=O)C2=O`, for which the outcome was inactive. As for `CN(C)CCC(c1ccccc1)c1ccccn1` (configuration not stated), the outcome was inactive.

The next test addresses Atrial natriuretic peptide receptor 2 (Homo sapiens) (UniProt P20594). The experiment in a line: Natriuretic polypeptide receptor (hNpr2) antagonism - Pilot subtype selectivity assay (AID 1347050; calls by dose curve). The note with it: NPR2-expressing cells, cGMP antagonist-mode read-out; series mostly up to 38.3 µM. The method in brief: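 Read-out: GloSensor luminescence (CCD imager), baseline vs post-stimulation. HEK293 cells expressing hNpr2; compounds pre-incubated 30-50 min at ambient temperature; hNppC 1 nM final, 20 min.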
Take `COc1ccccc1N1CCN(CCCNc2cc(=O)n(C)c(=O)n2C)CC1`: the outcome was inactive.

As for `CC(C)(C)c1ccc(C(O)CCCN2CCC(C(O)(c3ccccc3)c3ccccc3)CC2)cc1` (configuration not stated), the result was inactive.

On to `CC(=O)N[C@@H](CS)C(=O)O`, for which the result was inactive. As to `NC(N)=Nc1nc(CSCC/C(N)=N/S(N)(=O)=O)cs1`, the outcome was inactive.

Regarding `CCCNC(=O)NS(=O)(=O)c1ccc(Cl)cc1`, the outcome was inactive. On the same count and under the same terms, with `O=C1NC(=O)C(c2ccccc2)(c2ccccc2)N1` the entry was “inactive”.

Consider `CC(C)NCC(O)COc1cccc2[nH]ccc12` (configuration not stated), for which the result was inactive.

With `CCN(CC)C(=O)c1ccc(O)c(OC)c1`, the result was inactive.

For `O=c1cc(-c2ccc(O)cc2)oc2cc(O)cc(O)c12`, the result was inactive. As for `CC(=O)c1ccc(S(=O)(=O)NC(=O)NC2CCCCC2)cc1`, the result was inactive.

On to `CN(C)CCC(c1ccccc1)c1ccccn1` (configuration not stated), for which the result was inactive.
